# Reference: PubChem BioAssay (NCATS)
# Inconclusive results are not listed. Active and inactive are the calls of the source. Unless noted, the call rests on the fitted dose curve; in most records, active means well fitted curve in the direction sought with a large enough effect; inconclusive means small, poorly fitted or top-dose-only effect, or another doubt; inactive means no such curve, though single readings can be large; an effect the other way counts as inactive or inconclusive.
# Assays:
# [1] = target: Catechol O-methyltransferase (Homo sapiens) (UniProt P21964); test: Confirmatory Screen for Target Class Profiling of Small Molecule Inhibitors of Methyltransferases (AID 1745852; calls by dose curve; further: potency means the concentration at half of the fitted maximal effect; on activity change, negative = inhibition: on the % scale 0 is the no-effect control and ±100 the full control effect); conditions: MTase-Glo luminescence, SAH detection, recombinant enzyme; measured here: COMT max response; stronger effect = lower value
# [2] = target: Guanidinoacetate N-methyltransferase (Homo sapiens) (UniProt Q14353); test: as above; conditions: MTase-Glo luminescence, SAH detection, recombinant enzyme; activity change, negative = inhibition: at 57.3 µM (top of the series) unless noted
# [3] = target: Nicotinamide N-methyltransferase (Homo sapiens) (UniProt P40261); test: as above; conditions: MTase-Glo luminescence, SAH detection, recombinant enzyme; measured here: NNMT max response; stronger effect = lower value
# [4] = target: Phenylethanolamine N-methyltransferase (Homo sapiens) (UniProt P11086); test: as above; conditions: MTase-Glo luminescence, SAH detection, recombinant enzyme; measured here: PNMT max response; stronger effect = lower value
# [5] = target: Rap guanine nucleotide exchange factor 4 (Homo sapiens) (UniProt Q8WZA2); test: Confirmatory qHTS for agonist of cAMP-regulated guanine nucleotide exchange factor 4 (EPAC2) (AID 1645884); conditions: EPAC2 GEF activity, Rap1B-BODIPY-GDP fluorescence, percent relative to cAMP agonist control; series mostly up to 154 µM;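 further: nucleotide exchange releases bodipy-GDP from Rap1 and this lowers its fluorescence; on the % scale 0 is the no-effect control and ±100 the full control effect; nearly all actives have a fitted effect of over 65% in size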
# [6] = target: Rap guanine nucleotide exchange factor 4 (Homo sapiens) (UniProt Q8WZA2); test: Confirmatory qHTS for antagonist of cAMP-regulated guanine nucleotide exchange factor 4 (EPAC2) (AID 1645885); conditions: EPAC2 Rap1B-BODIPY-GDP exchange fluorescence, biochemical; series mostly up to 12.7 µM; further: nearly all actives have a fitted effect of over 25% in size; on activity change, negative = inhibition: on the % scale 0 is the no-effect control and ±100 the full control effect
# [7] = target: Rap guanine nucleotide exchange factor 3 (Homo sapiens) (UniProt O95398); test: Counterscreen qHTS for antagonist of cAMP-regulated guanine nucleotide exchange factor 3 (EPAC1) (AID 1645888); conditions: Rap1B-BODIPY-GDP nucleotide exchange, fluorescence; series mostly up to 154 µM;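 further: fluorescence loss as bound BODIPY-GDP is released from Rap1B; % of control where 0% means no effect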
# Outline: (§1)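 Measured: fluorescence of BODIPY-GDP bound to Rap1B, which falls as exchange proceeds. Conditions include 50 uM competing GDP, 5 and 30 min reads, and a later cAMP challenge for antagonist detection.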
# [8] = target: Rap guanine nucleotide exchange factor 3 (Homo sapiens) (UniProt O95398); test: Counterscreen qHTS for agonist of cAMP-regulated guanine nucleotide exchange factor 3 (EPAC1) (AID 1645889); conditions: EPAC1 Rap1B-BODIPY-GDP exchange, fluorescence; series mostly up to 154 µM; further: % of control where 0% means no effect; nearly all actives have a fitted effect of over 40% in size
# Outline: as §1
# Chain of Rap guanine nucleotide exchange factor 4 (Homo sapiens) (Q8WZA2 whole entry, looked up): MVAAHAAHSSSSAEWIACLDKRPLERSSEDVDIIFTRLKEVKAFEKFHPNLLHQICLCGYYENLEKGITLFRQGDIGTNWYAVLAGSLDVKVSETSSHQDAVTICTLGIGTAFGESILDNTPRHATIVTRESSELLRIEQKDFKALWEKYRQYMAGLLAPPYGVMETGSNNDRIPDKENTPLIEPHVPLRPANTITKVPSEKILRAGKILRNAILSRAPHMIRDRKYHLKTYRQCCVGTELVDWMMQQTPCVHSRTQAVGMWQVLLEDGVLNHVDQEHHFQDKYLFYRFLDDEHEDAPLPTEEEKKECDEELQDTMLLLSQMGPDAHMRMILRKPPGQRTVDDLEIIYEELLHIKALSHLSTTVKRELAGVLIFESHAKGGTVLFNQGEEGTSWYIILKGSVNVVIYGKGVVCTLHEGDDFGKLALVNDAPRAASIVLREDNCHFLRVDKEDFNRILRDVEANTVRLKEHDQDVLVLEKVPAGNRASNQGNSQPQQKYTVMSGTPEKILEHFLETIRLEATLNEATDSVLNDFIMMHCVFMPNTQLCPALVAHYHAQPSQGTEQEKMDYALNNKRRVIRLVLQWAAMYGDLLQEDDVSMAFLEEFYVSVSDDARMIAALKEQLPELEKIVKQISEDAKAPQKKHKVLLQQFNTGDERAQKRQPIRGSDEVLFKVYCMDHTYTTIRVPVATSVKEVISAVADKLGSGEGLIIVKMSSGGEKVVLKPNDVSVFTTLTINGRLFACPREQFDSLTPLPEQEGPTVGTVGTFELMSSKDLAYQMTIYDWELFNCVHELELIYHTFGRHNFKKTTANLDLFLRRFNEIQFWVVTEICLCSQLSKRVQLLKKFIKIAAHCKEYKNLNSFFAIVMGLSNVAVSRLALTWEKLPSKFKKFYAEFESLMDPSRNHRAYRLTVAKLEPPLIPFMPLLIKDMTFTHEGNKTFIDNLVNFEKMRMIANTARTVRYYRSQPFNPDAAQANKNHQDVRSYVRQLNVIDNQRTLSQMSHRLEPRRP
# Chain of Phenylethanolamine N-methyltransferase (Homo sapiens) (P11086 whole entry, looked up): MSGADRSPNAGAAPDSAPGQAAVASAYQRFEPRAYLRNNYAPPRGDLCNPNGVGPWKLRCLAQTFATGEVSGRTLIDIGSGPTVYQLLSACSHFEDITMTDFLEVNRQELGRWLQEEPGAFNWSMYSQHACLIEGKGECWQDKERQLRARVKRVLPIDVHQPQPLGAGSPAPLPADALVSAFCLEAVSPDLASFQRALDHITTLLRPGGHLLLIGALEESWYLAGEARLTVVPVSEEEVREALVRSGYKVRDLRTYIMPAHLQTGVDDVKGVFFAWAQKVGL
# Chain of Catechol O-methyltransferase (Homo sapiens) (P21964 whole entry, looked up): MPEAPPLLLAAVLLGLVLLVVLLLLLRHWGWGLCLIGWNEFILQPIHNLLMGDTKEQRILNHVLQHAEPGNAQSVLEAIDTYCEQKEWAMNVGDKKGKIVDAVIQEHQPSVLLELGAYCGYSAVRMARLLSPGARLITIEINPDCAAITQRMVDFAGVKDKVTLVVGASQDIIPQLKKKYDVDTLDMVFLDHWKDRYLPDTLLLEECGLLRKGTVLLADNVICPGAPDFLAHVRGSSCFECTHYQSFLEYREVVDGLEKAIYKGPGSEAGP
# Chain of Rap guanine nucleotide exchange factor 3 (Homo sapiens) (O95398 whole entry, looked up): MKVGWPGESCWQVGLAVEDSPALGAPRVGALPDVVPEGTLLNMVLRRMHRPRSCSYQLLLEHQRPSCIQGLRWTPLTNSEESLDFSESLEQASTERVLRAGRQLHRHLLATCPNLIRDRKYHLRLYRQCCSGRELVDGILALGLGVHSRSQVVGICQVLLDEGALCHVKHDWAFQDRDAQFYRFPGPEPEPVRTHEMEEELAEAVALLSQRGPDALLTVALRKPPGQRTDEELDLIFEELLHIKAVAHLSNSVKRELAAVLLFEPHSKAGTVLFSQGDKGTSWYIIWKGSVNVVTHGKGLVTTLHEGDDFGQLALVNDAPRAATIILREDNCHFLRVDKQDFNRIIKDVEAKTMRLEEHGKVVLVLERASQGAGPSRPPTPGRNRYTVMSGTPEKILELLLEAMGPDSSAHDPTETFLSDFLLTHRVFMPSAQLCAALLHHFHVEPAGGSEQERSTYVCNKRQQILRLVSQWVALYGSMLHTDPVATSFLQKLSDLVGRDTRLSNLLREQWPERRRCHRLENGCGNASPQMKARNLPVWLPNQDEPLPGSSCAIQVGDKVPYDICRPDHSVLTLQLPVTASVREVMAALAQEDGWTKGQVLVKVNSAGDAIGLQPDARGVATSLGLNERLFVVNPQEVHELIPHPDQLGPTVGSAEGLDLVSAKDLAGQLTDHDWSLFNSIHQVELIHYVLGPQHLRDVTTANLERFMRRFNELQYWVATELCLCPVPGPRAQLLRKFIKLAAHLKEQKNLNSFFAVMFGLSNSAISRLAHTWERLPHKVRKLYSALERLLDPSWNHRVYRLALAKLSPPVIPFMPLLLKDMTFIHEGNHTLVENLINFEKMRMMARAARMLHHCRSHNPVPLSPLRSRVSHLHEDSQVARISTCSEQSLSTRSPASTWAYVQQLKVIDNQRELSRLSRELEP
# Chain of Nicotinamide N-methyltransferase (Homo sapiens) (P40261 whole entry, looked up): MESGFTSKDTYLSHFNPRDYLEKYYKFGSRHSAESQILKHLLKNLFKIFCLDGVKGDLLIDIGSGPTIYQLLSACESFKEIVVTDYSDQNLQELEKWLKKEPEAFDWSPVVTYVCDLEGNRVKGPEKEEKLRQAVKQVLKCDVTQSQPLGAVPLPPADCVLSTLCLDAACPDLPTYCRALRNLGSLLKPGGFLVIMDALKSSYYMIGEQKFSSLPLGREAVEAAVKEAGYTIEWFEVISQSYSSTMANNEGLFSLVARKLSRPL
smiles,measurement,setting,value
O=c1[nH]ccc2nc(-c3ccc(CN4CCC(c5nc(-c6ccccn6)n[nH]5)CC4)cc3)c(-c3ccccc3)cc12,activity,[1],-10.1%
same,"activity change, negative = inhibition",[2],-7.59%
same,activity,[3],-47.8%
same,activity,[4],-18%
CCOc1ccc(-c2cc(NC(=O)c3c(F)cccc3F)c(C(=O)O)s2)cc1,outcome,[5],inactive
same,outcome,[6],inactive
same,outcome,[7],inactive
same,outcome,[8],inactive
same,activity,[1],-2.79%
same,"activity change, negative = inhibition",[2],0.993%
same,activity,[3],-5.18%
same,activity,[4],-2.03%
C=Cc1cc2oc(-c3ccc(O)c(F)c3)nc2cc1O,activity,[1],-57%
same,Potency,[2],30.4 µM (active)
same,activity,[3],-39.5%
same,activity,[4],-56.3%
O=C(/C=C/c1ccccc1)OC[C@H]1O[C@@H](OC(=O)c2cc(O)c(O)c(O)c2)[C@H](O)[C@@H](O)[C@@H]1O,activity,[1],-76.6%
same,"activity change, negative = inhibition",[2],-1.37% [at 29.8 µM]
same,activity,[3],-4.41%
same,activity,[4],-0.813%
CC1=CC(=O)C(=C(C)C)CC2C(C)(O)CCC12O (stereo not given),activity,[1],-81.2%
same,"activity change, negative = inhibition",[2],0.373%
same,activity,[3],2.29%
same,activity,[4],1.07%
CC1(C)C2CCC1(C)C(OC(=O)C(O)(CC(=O)O)CC(=O)O)C2 (stereo not given),activity,[1],-73.1%
same,"activity change, negative = inhibition",[2],0%
same,activity,[3],1.63%
same,activity,[4],2.73%
CC1=C2CC3C(CCC3(C)O)C(C)(O)CC2OC1=O (stereo not given),activity,[1],-78.6%
same,"activity change, negative = inhibition",[2],0%
same,activity,[3],0%
same,activity,[4],0%
CC(C)N(CCCNC(=O)Nc1ccc(C(C)(C)C)cc1)C[C@H]1O[C@@H](n2ccc3c(N)ncnc32)[C@H](O)[C@@H]1O,activity,[1],-14.9%
same,"activity change, negative = inhibition",[2],-7.92%
same,activity,[3],-18.1%
same,activity,[4],-18.6%
CCc1nnc(NS(=O)(=O)c2ccc(NC(=S)NC(=O)/C=C/c3ccc(F)cc3)cc2)s1,outcome,[5],inactive
same,outcome,[7],inactive
same,outcome,[8],inactive
N#Cc1cccc(-c2c[nH]c3ncnc(N4CCOCC4)c23)c1,activity,[1],-74.9%
same,Potency,[2],24.1 µM (active)
same,activity,[3],-64.5%
same,activity,[4],-72.3%
Cc1cc(C)c2nc(-c3ccccn3)cc(C(=O)Nc3ccc(S(=O)(=O)Nc4onc(C)c4C)cc3)c2c1,outcome,[5],inactive
same,outcome,[6],inactive; activator; fitted 7.5686 uM
same,outcome,[7],inactive
O=C(O)CC1CCC(c2ccc(-c3ccc(Nc4ccc(C(F)(F)F)nc4)cn3)cc2)CC1 (stereo not given),activity,[1],-2.38%
same,"activity change, negative = inhibition",[2],0.046%
same,activity,[3],-13.8%
same,activity,[4],-3.22%
C=C(C(=O)O)[C@H]1C[C@]2(C)C(=O)CC[C@]23O[C@H]1C[C@@H]3C,activity,[1],-84.1%
same,"activity change, negative = inhibition",[2],-1.21%
same,activity,[3],-2.06%
same,activity,[4],-0.38%
CC1=CCC(O)C2(C)CCC3C(C)C(=O)OC3C12 (stereo not given),activity,[1],-77%
same,"activity change, negative = inhibition",[2],0%
same,activity,[3],2.91%
same,activity,[4],-2.6%
COc1cc(/C=C/C(=O)OC[C@H]2O[C@@H](OC3OC=C(C(=O)O)C4C(O)CC(C)(O)C34)[C@H](O)[C@@H](O)[C@@H]2O)cc(OC)c1O (stereo not given in full),activity,[1],-54.7%
same,"activity change, negative = inhibition",[2],-2.09% [at 19.1 µM]
same,activity,[3],0.931%
same,activity,[4],-3.81%
C[C@]1(C2CCCC2)Cc2cc(OCC(=O)O)c(Cl)c(Cl)c2C1=O,activity,[1],-5.66%
same,"activity change, negative = inhibition",[2],-6.29%
same,activity,[3],-48.2%
same,activity,[4],-6.93%
Nc1ncnc2c1ncn2[C@H]1O[C@@H](C(=O)N2CCN(CC(=O)Nc3cccc4c3CNC4=O)CC2)[C@H](O)[C@@H]1O,activity,[1],-12.8%
same,Potency,[2],21.5 µM (active)
same,activity,[3],-14.5%
same,activity,[4],-35.1%
CC1OC(OC2C(OC(=O)[C@]34CCC(C)(C)C[C@H]3C3=CCC5[C@@]6(C)CC[C@H](OC7OC(C(=O)O)C(O)C(O)C7O)C(C)(C)C6CC[C@@]5(C)[C@]3(C)CC4O)OC(CO)C2O)C(O)C(O)C1OC1OCC(O)C(O)C1O (stereo not given in full),activity,[1],-87.7%
same,"activity change, negative = inhibition",[2],0% [at 19.1 µM]
same,activity,[3],-6.05%
same,activity,[4],-8.02%
CC(=O)OC/C(=C/C(=O)O)CC[C@@H]1C(CO)=CC[C@@H]2C(C)(C)CCC[C@@]12C,activity,[1],-82.3%
same,"activity change, negative = inhibition",[2],-4.99%
same,activity,[3],-8.71%
same,activity,[4],-5.03%
COc1cnc(-c2ccc(Cn3c(CC(C)(C)C(=O)O)c(SC(C)(C)C)c4cc(OC[C@@H]5Cc6ccccc6N5C(C)=O)ccc43)cc2)nc1,activity,[1],-6.21%
same,"activity change, negative = inhibition",[2],-3.63%
same,activity,[3],-11.1%
same,activity,[4],-8.45%
COc1c2c(c(C)c3c1C(=O)OC3)OC1(C)CC(O)C34OC(OC)(CC(O)C3(C)C1C2)OC4(C)C (stereo not given),activity,[1],-15%
same,"activity change, negative = inhibition",[2],-2.68% [at 29.8 µM]
same,activity,[3],-8.14%
same,activity,[4],-5.39%
C=C1C[C@]23C[C@@]1(O)CC[C@H]2[C@@]12C=C[C@H](O)[C@@](C)(C(=O)O1)[C@H]2[C@@H]3C(=O)O,outcome,[5],inactive
O=C(CCc1ccccc1)c1c(O)c([C@@H]2O[C@H](CO)[C@@H](O)[C@H](O)[C@H]2O)c(O)c([C@@H]2O[C@H](CO)[C@@H](O)[C@H](O)[C@H]2O)c1O,activity,[1],-89.3%
same,"activity change, negative = inhibition",[2],2.13% [at 19.1 µM]
same,activity,[3],-0.132%
same,activity,[4],4.21%
COc1cc(/C=C/C(=O)OCC2OC(OC3(CO)OC(CO)C(O)C3O)C(O)C(O)C2O)ccc1O (stereo not given),activity,[1],-68.2%
same,"activity change, negative = inhibition",[2],-1.33% [at 29.8 µM]
same,activity,[3],-1.16%
same,activity,[4],3.04%
